# Out of some 48,000 compounds screened, about 13,000 (27%) showed an effect of 50% or more. The list shows a part of the results.
# Tested on: Wolbachia pipientis
# Assay: Anti-Wolbachia Cell-Based Screen
# Assay type: functional
# Set-up: scale not given: in the data most compounds retested in dose-response had high values
# Details: 5 µM
row,SMILES,Percent Effect
1,Cc1noc(C)c1C(=O)N1Cc2ncn(C)c2C(COCC(C)C)C1.O=C(O)C(F)(F)F (stereo not given),115.1%
2,CCc1nsc(NC2CCCn3nc(COC)nc32)n1 (stereo not given),-2.766%
3,CNC(=O)C1CN(C(=O)c2ccncc2)CCN(S(C)(=O)=O)C1 (stereo not given),113%
4,CC(=O)NC1CCN(C(=O)Nc2cccc(SC(F)F)c2)CC1,-5.711%
5,COc1cccc(C(=O)NC(C)CCN2CCOCC2)c1F (stereo not given),4.529%
6,COc1ccc(-c2nnc([C@H]3CCN(CC4CC4)C3)o2)cc1,1.558%
7,Cc1cccc(C(=O)N2CCN(S(C)(=O)=O)[C@@H]3CS(=O)(=O)C[C@@H]32)n1,-7.495%
8,COCCOc1ccc(C(=O)N[C@@H]2CNCCC[C@H]2O)cc1,-1.711%
9,COCCN(Cc1ccc(F)cc1Cl)C(=O)c1ccncc1,-4.791%
10,CSCCc1nc(-c2ccc3c(c2)OCO3)n(C)n1,-7.384%
11,CC(C)C(NC(N)=O)C(=O)N1CCN(c2ccccc2Cl)C(=O)C1 (stereo not given),3.196%
12,O=C(O)C(F)(F)F.O=C1CC2(CNCCN(C(=O)Nc3ccccc3)C2)CN1 (stereo not given),-25.05%
13,Nc1cc(C(=O)N2CCC3(CC2)Nc2ccccc2NC3=O)ccn1,3.743%
14,O=C(NCCC1CN(C2CCCC2)CCO1)c1c[nH]c(=O)[nH]c1=O (stereo not given),104.1%
15,CC(C)C(=O)N1CC[C@H]2N(C)CC[C@@]2(C(=O)Nc2ccccc2)CC1,108.6%
16,COc1nc(N2CCC(CC(N)=O)CC2)ncc1Br,4.929%
17,Cc1nc(CN2CCC3(CC2)CCN(C(=O)c2cscn2)C3)cs1.O=C(O)C(F)(F)F,-22.9%
18,Cn1cc(-c2cnc(N3CCCC3)nc2)cc1C(=O)O,-13.43%
19,c1ccc2sc(N3CCCC4(CCOC4)C3)nc2c1 (stereo not given),-24.88%
20,CCn1c(C2CCCN(Cc3ccc(F)cc3Cl)C2)nn(C)c1=O (stereo not given),-0.1084%
21,Cc1cccnc1C(=O)N1CCCC(c2[nH]ncc2S(C)(=O)=O)C1 (stereo not given),-6.313%
22,CCc1noc(C(C)N2CCN(CCc3ccncc3)CC2)n1 (stereo not given),0.707%
23,Cc1cc(C)n(-c2ccc(CNCc3ccc(OC(C)C)cc3)cn2)n1,-13.05%
24,NC(=O)CC1CCN(C(=O)NCc2ccc(-c3ccn[nH]3)cc2)CC1,131.5%
25,CCn1ncc2c1C(COC)N(C(=O)Cc1cccs1)CC2 (stereo not given),110.7%
26,O=C1N(CCO)CCCC12CCN(Cc1noc(C3CCCC3)n1)C2 (stereo not given),-14.7%
27,COCC(=O)N1CCC2(CC1)CC(c1cnn(C)c1)C(=O)N2 (stereo not given),4.267%
28,O=C(NC1CCCC1)c1cc(Cn2cnc3ccccc32)on1,-23.61%

row,SMILES,Percent Effect
1,NC(=O)C1CN(Cc2c(O)ccc3oc4c(c23)CCCC4)CCO1 (stereo not given),-16.77%
2,COc1cc(C(=O)NC(C)(C)CN2CCN(C)CC2)c2ccccc2n1,96.51%
3,CN(Cc1ccc(C(=O)Nc2sccc2C#N)cc1)Cc1ccno1,-5.875%
4,CN1CCCC1CNC(=O)CCCOCc1ccccc1 (stereo not given),-8.407%
5,CC(=O)N(C)C1CCN(C(=O)c2cccc3c2ccn3C)CC1,129.7%
6,CCN(CC)S(=O)(=O)N(CC)Cc1ccc2c(c1)OCCO2,92.18%
7,CN1CCN(C[C@H]2OC[C@@H]3CCN(Cc4ccsc4)C[C@@H]32)CC1,98.94%
8,c1csc(-c2nc(CN3CCOC(Cn4cncn4)C3)co2)c1 (stereo not given),1.427%
9,Cc1ccsc1CN(CCN(C)C)C(=O)C1=NNC(=O)CC1,-65.43%
10,COc1ccccc1OCc1cc(C(=O)N2CCCCCC2CO)n[nH]1 (stereo not given),-25.79%
11,Cn1cccc1C(=O)OCCNC(=O)c1ccccc1,-6.195%
12,CCN(CC)CCn1c(NC(=O)c2scnc2C)nc2ccccc21,105.9%
13,Cc1ncc(CC(=O)N2CCC3(CCC(=O)N(C4CC4)C3)CC2)c(=O)[nH]1,3.916%
14,CN(c1ccc(F)cc1)S(=O)(=O)c1cc2c(c(C(=O)O)c1)OCCO2,-14.55%
15,CCn1c(N)nc2cc(C(=O)NCCc3sccc3C)cnc21,9.086%
16,O=C1NCC2(CCCN(Cc3ccc(F)cc3)C2)Oc2ccccc21 (stereo not given),110.4%
17,Cc1nn(C)c(Cl)c1C(=O)NCC(c1ccsc1)N(C)C (stereo not given),-1.114%
18,O=C(C[S+]([O-])c1ccc(F)c(F)c1)NCc1cc(F)cc(F)c1 (stereo not given),-8.156%
19,CC(=O)N(C)c1nc(CN2CCOC(Cn3cc(C)cn3)C2)cs1 (stereo not given),-3.323%
20,CCS(=O)(=O)N1CCc2cc(C(=O)N(C)C)c(NCC3CC3)nc2CC1,112.1%
21,Cc1ccc(C(=O)N2CC[C@H]3[C@@H]2CCC(=O)N3c2cccnc2)o1.O=C(O)C(F)(F)F,-21.39%
22,CC(C)(C)CN1CC(O)CN(C(=O)c2cccc(C(F)(F)F)c2)CC1=O (stereo not given),85.94%
23,CN(C(=O)c1cccn1C)C1CCC(NC(=O)OC(C)(C)C)CC1 (stereo not given),-22.93%
24,Cc1nc(CN2C(=O)COC3(CCN(Cc4ccco4)CC3)C2C)cs1.O=C(O)C(F)(F)F (stereo not given),-6.139%
25,CN(CCc1cnn(C)c1)C(=O)CN1C(=O)OC[C@@H]1c1ccccc1,-15.8%
26,CN(Cc1ccsc1)C(=O)c1ccc(F)c(NS(C)(=O)=O)c1,0%
27,Oc1cc(CCC2CCCCN2)cc(-c2ccncc2)c1 (stereo not given),23.52%
